Screening data: PubChem, National Center for Advancing Translational Sciences (NCATS)
Only some compounds are listed: those with a hit (about 4.3% of all), similar ones and a draw of the others.
DRD3 antagonist – qHTS of D3 Dopamine Receptor Antagonist: qHTS. D(3) dopamine receptor (Homo sapiens), P35462. D3R cells, DiscoveRx beta-arrestin luminescence, antagonist mode; stronger effect = lower value. max response, negative = inhibition, %. hit rate 2.5% among 360,000. AID 652054, 2013; in the data active = max response below about -50%; inconclusive = no clear call, values can overlap the other calls; also: % is scaled to controls: 0 for no effect and ±100 for the full control effect
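Cells expressing the human receptor were seeded at 1500 cells/well, incubated overnight at 37 degrees C in 5% CO2, then exposed to library compounds with dopamine controls for 90 minutes at 37 degrees C before luminescent detection.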
DRD3 agonist – qHTS of D3 Dopamine Receptor Agonist: qHTS; D(3) dopamine receptor (Homo sapiens), P35462; D3R DiscoveRx beta-arrestin cells, luminescence, 90 min; max activation, %; hit rate 0.58% among 410,000; AID 652048, 2013; in the data active = max activation above about 30%; also: 0% is about no effect
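Agonist-mode cell screen: cells plated at 1500/well and incubated overnight at 37 °C, then exposed to library compounds for 90 min at 37 °C. Detection reagent was added for 30–60 min at room temperature, and luminescence was read.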
GLP1R inv ag – qHTS of GLP-1 Receptor Inverse Agonists (Inhibition Mode); Glucagon-like peptide 1 receptor (Homo sapiens), P43220; HEK293 GLP-1R CRE-luciferase, luminescence, 24 h; GLP-1R form is constitutively active; Potency, µM (titrated, usually from 38.3 µM), for the others: at the highest dose activity change, negative = inhibition, actives largely listed as inhibitors; hit rate 1.6% among 410,000; also: potency is read from the fitted curve at half-maximal effect; % is scaled to controls: 0 for no effect and ±100 for the full control effect; nearly all actives have a fitted effect of over 55% in size
Target sequence (P43220 whole entry, looked up): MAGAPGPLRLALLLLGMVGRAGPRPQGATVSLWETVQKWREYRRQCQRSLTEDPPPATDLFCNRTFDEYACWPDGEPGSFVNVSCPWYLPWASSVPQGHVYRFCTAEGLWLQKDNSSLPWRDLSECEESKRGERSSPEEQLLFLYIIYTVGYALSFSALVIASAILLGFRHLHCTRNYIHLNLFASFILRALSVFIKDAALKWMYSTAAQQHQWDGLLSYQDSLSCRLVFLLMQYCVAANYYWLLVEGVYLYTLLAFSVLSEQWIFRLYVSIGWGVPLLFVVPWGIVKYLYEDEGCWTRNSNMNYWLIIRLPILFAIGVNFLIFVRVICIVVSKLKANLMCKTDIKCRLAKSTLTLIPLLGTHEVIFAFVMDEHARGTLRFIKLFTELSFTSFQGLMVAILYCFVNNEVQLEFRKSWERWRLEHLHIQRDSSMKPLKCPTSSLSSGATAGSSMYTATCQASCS
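Inverse agonism was detected as reduced cAMP-driven luciferase luminescence after 24 h compound treatment. The cells were HEK293 clones expressing constitutively active human GLP-1R with the reporter. Reporter-only and GPR119 cell lines served as counterscreen controls.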
GLP-1R agonist – qHTS of GLP-1 Receptor Agonists; HEK293 GLP-1R CRE-luciferase, luminescence, 4-6 h; cells express a hypersensitive GLP-1R form; Potency, µM (doses to about 45.6 µM), inactives show at the highest dose activation, most hits filed as activators; hit rate 0.007% among 380,000; also: potency is read from the fitted curve at half-maximal effect; % of control where 0% means no effect
An asterisk follows results filed as active; [ ] = another dose, or the depositor's remark. Unless noted, calls follow the shape of the dose curve; as a rule, active = well fitted curve in the direction sought with a large enough effect; inconclusive = small, poorly fitted or top-dose-only effect, or another doubt; inactive = no such curve, though single readings can be large; an effect the other way counts as inactive or inconclusive.

For c1ccc2c(OCCCCN3CCCC3)cccc2c1 the results were DRD3 antagonist inconclusive, DRD3 agonist -1.5, GLP1R inv ag -15.4% and GLP-1R agonist -5.3%.
Screening Cc1oc(-c2ccc(Cl)cc2)nc1CN1CCC(C(=O)N2CCc3ccccc3C2)CC1 returned DRD3 antagonist -69.7*, DRD3 agonist -11.6, GLP1R inv ag inconclusive and GLP-1R agonist 22.5%.
For COCCCNCCOCCOc1ccc(C)cc1Br the results were DRD3 antagonist inconclusive, DRD3 agonist -25.6, GLP1R inv ag inconclusive and GLP-1R agonist 0.2%.
Screening O=C(NC1CC2CCCC(C1)N2Cc1ccccc1)c1ccc([N+](=O)[O-])cc1 (centres undefined) returned DRD3 antagonist -88.6*, DRD3 agonist -19.9, GLP1R inv ag 13.3% and GLP-1R agonist 2.7%.
`CCCc1c(-c2cccc(Cl)c2)ncn1Cc1cccc(-c2ccccc2)c1` gave DRD3 antagonist -18.9, DRD3 agonist 51.7* and GLP1R inv ag inconclusive.
Cc1cc(CNC(=O)c2cc(COc3ccc(F)c(F)c3)on2)nn1C was read as DRD3 antagonist 3.0, DRD3 agonist -15.2, GLP1R inv ag -15.7% and GLP-1R agonist 1.1%.
`COc1ccccc1N(Cc1ccccc1)S(=O)(=O)c1cccc(C(=O)Nc2cc(C)ccn2)c1` gave DRD3 antagonist -8.6, DRD3 agonist 10.2, GLP1R inv ag 4.47µM* and GLP-1R agonist -0.4%.
For Cc1ccnc(NC(=O)c2cc3ccccc3o2)c1 the results were DRD3 antagonist -28.5, DRD3 agonist -20.7, GLP1R inv ag 5.62µM* and GLP-1R agonist -21.8%.
For CCn1cc([N+](=O)[O-])c(C(=O)N2CCCC2)n1 the results were DRD3 antagonist 11.1, DRD3 agonist 32.3*, GLP1R inv ag 0.0% and GLP-1R agonist -9.8%.
`Cc1ccc(C2NC(c3ccc(C)cc3)C([N+](=O)[O-])C(C)(C)C2[N+](=O)[O-])cc1` (centres undefined) gave DRD3 antagonist -1.1, DRD3 agonist 5.0, GLP1R inv ag inconclusive and GLP-1R agonist 0.8%.
Screening CC(C)C(=O)N(c1ccc2oc(=O)sc2c1)S(=O)(=O)c1cccs1 returned DRD3 antagonist 0.0, DRD3 agonist -17.9, GLP1R inv ag -31.7% and GLP-1R agonist -26.7%.
COc1ccc(N2C(=O)CS/C2=N\C(=S)Nc2ccccc2)cc1 was read as DRD3 antagonist -19.6, DRD3 agonist -20.1, GLP1R inv ag 12.6µM* and GLP-1R agonist 8.9%.
Screening CCc1ccccc1N(CC)C(=O)c1cc2c(s1)-c1ccccc1SC2 returned DRD3 agonist -8.1 and GLP1R inv ag inconclusive.
`Cc1ccc(-n2c(SCc3nc(-c4ccccc4C)no3)nnc2-c2ccncc2)cc1C` gave DRD3 agonist 0.5 and GLP1R inv ag 6.2%.
For CCCC(=O)Nc1ccc2c(c1)nc(CN1CCN(C(=O)OCC)CC1)n2C(C)C the results were DRD3 agonist -13.6 and GLP1R inv ag inconclusive.
Screening COc1ccc(Cn2c(CO)cnc2SCC(=O)NCc2ccco2)cc1 returned DRD3 agonist 0.4, GLP1R inv ag -10.1% and GLP-1R agonist 7.0%.
Screening Cc1ccccc1NC(=O)CS(=O)(=O)c1cccc2nsnc12 returned DRD3 agonist -1.3, GLP1R inv ag -23.2% and GLP-1R agonist 2.5%.
For CCCc1ccc2oc(C(=O)NCCN3CCCC(O)C3)c(C)c2c1 (centres undefined) the results were DRD3 antagonist -1.3, DRD3 agonist -9.8, GLP1R inv ag 10µM* and GLP-1R agonist 21.2%.
Screening Cc1cccc(COCC(Cc2ccccc2)N2CCN(C(=O)c3ccc(C(F)(F)F)cc3)CCC2=O)c1 (centres undefined) returned DRD3 antagonist 19.8, DRD3 agonist 5.9, GLP1R inv ag 11.2µM* and GLP-1R agonist -0.2%.
Screening Cc1ccc(C)c(N2CCN(CCCNC(=O)CCn3c(=O)c4cccn4c4cccnc43)CC2)c1 returned DRD3 antagonist inconclusive, DRD3 agonist -7.8, GLP1R inv ag inconclusive and GLP-1R agonist 6.5%.
CC(CN1CCCCC1)OC(=O)c1ccc(Cl)cc1Cl (centres undefined) was read as DRD3 antagonist inconclusive, DRD3 agonist -16.4, GLP1R inv ag -0.2% and GLP-1R agonist -13.3%.
For Cc1nn(CCOc2ccccc2Cl)c(C)c1[N+](=O)[O-] the results were DRD3 antagonist inconclusive, DRD3 agonist -11.2, GLP1R inv ag 1.2% and GLP-1R agonist 12.6%.
Screening Cc1ccc(N2C(=O)Nc3ccccc3C2(O)C(=O)N2CCN(c3ccccn3)CC2)cc1C (centres undefined) returned DRD3 antagonist 15.8, DRD3 agonist 1.5, GLP1R inv ag 7.3%[0.307 µM] and GLP-1R agonist 0.2%.
For O=C(CCCN1CCC(O)(c2cccc(C(F)(F)F)c2)CC1)c1ccc(F)cc1 the results were DRD3 antagonist -61.2*, DRD3 agonist 0.0, GLP1R inv ag inconclusive and GLP-1R agonist -6.2%.
O=C(NNc1ccc(F)cc1F)C1CCC1 was read as DRD3 antagonist -1.8, DRD3 agonist -10.0, GLP1R inv ag inconclusive and GLP-1R agonist 0.1%.
CO/N=C(\C(=O)N[C@@H]1C(=O)N2C(C(=O)O)=C(CSc3cnns3)CS[C@H]12)c1csc(N)n1 was read as DRD3 agonist 0.1.
`CN(C)S(=O)(=O)N(CC(=O)Nc1ccccc1)c1ccccc1` gave DRD3 antagonist -54.0*, DRD3 agonist -9.8, GLP1R inv ag 0.8% and GLP-1R agonist -6.6%.
`CN1C(=O)CC(N2CCN(c3ccc(Cl)cc3)CC2)C1=O` (centres undefined) gave DRD3 antagonist -0.7, DRD3 agonist 4.5, GLP1R inv ag 4.7% and GLP-1R agonist -0.1%.
Screening CC(C)(C)c1ccc(C(O)CCCN2CCC(C(O)(c3ccccc3)c3ccccc3)CC2)cc1 (centres undefined) returned DRD3 antagonist -60.4*, DRD3 agonist -63.3, GLP1R inv ag -4.6% and GLP-1R agonist -4.6%.
CCN1C(N(C)CCc2c[nH]c3ccccc23)=N[C@@H](c2cccc(C(F)(F)F)c2)C(C(=O)OC)=C1C was read as DRD3 antagonist 20.6, DRD3 agonist 1.7, GLP1R inv ag 10µM* and GLP-1R agonist -1.4%.
`c1ccc(OCCNc2nc(NCC3CC3)nc3ccsc23)cc1` gave DRD3 antagonist 14.4, DRD3 agonist -2.0, GLP1R inv ag 8.91µM* and GLP-1R agonist -2.5%.
Screening COc1cccc(Cc2nc3ccccc3nc2SCC(=O)N2CCCCC2C)c1 (centres undefined) returned DRD3 agonist -11.4, GLP1R inv ag inconclusive and GLP-1R agonist -4.6%.
`C=C1C(=C/C=C2\CCC[C@]3(C)[C@@H]([C@H](C)CCCC(C)C)CC[C@@H]23)C[C@@H](O)C[C@@H]1O` gave DRD3 agonist 0.2.
For c1ccc(Nc2c(-c3c[nH]c4ccccc34)nc3ccccn23)cc1 the results were DRD3 agonist 1.7 and GLP1R inv ag inconclusive.
Cc1ccc(CSc2ncc(Cl)c(C(=O)Oc3ccc(F)cc3)n2)cc1 was read as DRD3 agonist -15.1 and GLP1R inv ag 0.2%.
